Inconclusive results are not listed. Active and inactive are the calls of the source. Unless noted, the call rests on the fitted dose curve.

Experimental findings from PubChem BioAssay (NCATS) are described below.

Assay [1] addresses Glucocorticoid receptor (Homo sapiens) (UniProt P04150). Briefly: qHTS assay for small molecule agonists of glucocorticoid receptor signaling (AID 588532; active means well fitted curve in the direction sought with a large enough effect in the signal ratio, with a control signal flat; the % refers to the signal ratio;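 further: 100% = dexamethasone at 0.1 µM and 0% = DMSO only wells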). Conditions: HeLa MMTV-bla, beta-lactamase ratio, agonist, 18 h; activation: stronger effect = higher value, percent of dexamethasone control, DMSO zero. A digest of the protocol: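 Agonist-mode qHTS: GRE-driven beta-lactamase in HeLa cells exposed 18 h to titrated compounds (up to 92 uM), then CCF4 ratio read after 2 h at RT; Hill-fitted EC50, efficacy relative to 0.1 uM dexamethasone.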
For orientation: In qHTS, concentration-response curves come from the screen itself.

The target is the same in assay [2]. Briefly: qHTS assay for small molecule antagonists of glucocorticoid receptor signaling (AID 588533; active means well fitted inhibition curve with a large enough effect in the signal ratio, with a control signal flat, not every such curve was filed as active; the % refers to the signal ratio;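 further: cells stimulated with 2 nM dexamethasone as agonist; on the % scale 0 is the no-effect control and ±100 the full control effect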). A digest of the protocol:
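Antagonist-mode qHTS: compound titrations added to GRE-bla HeLa cells, then dexamethasone 2 nM final; 18 h, 37 C. CCF4 FRET fluorescence normalized to dexamethasone and DMSO; IC50 from Hill fit.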

In assay [3] the target is Peroxisome proliferator-activated receptor delta (Homo sapiens) (UniProt Q03181). Put plainly: qHTS assay for small molecule agonists of peroxisome proliferator-activated receptor delta signaling (AID 588534).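 Further: 0% = DMSO basal wells and 100% = positive control agonist at 10 µM.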 The essentials: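 Fluorescence from CCF4 substrate cleavage by beta-lactamase reporter, read 2 hrs at RT, measured agonist activity. Compounds were tested with 18 hrs exposure at 37 C. Concentration-response data fitted to Hill equation.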
Sequence of Peroxisome proliferator-activated receptor delta (Homo sapiens) (Q03181 whole entry, looked up): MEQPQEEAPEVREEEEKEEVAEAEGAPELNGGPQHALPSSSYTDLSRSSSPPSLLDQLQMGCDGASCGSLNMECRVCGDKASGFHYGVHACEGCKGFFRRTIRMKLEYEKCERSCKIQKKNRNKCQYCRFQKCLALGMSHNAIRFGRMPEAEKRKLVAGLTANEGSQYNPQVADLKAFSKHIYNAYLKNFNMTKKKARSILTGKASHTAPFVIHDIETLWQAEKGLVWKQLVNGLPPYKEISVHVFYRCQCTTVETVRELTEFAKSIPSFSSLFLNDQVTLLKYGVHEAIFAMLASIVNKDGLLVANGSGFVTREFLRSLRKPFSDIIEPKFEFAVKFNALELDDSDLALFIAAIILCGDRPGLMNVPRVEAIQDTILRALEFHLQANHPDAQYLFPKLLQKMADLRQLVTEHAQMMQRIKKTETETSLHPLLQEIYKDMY

Assay [4] in a line: qHTS assay for small molecule antagonists of peroxisome proliferator-activated receptor delta signaling (AID 588535; active means well fitted inhibition curve with a large enough effect in the signal ratio, with a control signal flat, not every such curve was filed as active; the % refers to the signal ratio;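 on max response: cells co-treated with a PPAR-delta agonist as stimulator during compound exposure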). Conditions: HEK293T PPARd-UAS-bla, beta-lactamase FRET ratio, 18 h; 460 nm channel. The essentials:
(§1)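 HEK293T PPAR-delta-UAS-bla cells, 4000/well, 2% charcoal/dextran FBS; 5 h 37 C; cpd titration; 18 h 37 C; CCF4 2 h RT; FI 460/530 nm; Hill fit → IC50, efficacy.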

In assay [5] the target is Peroxisome proliferator-activated receptor delta (Homo sapiens) (UniProt Q03181). Described as above. The essentials: as §1
Assay [6] concerns the target Vitamin D3 receptor (Homo sapiens) (UniProt P11473). Briefly: qHTS assay for small molecule antagonists of vitamin D receptor signaling (AID 588541).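 Further: receptor activated by calcitriol during compound treatment; series mostly up to about 77 µM; on the % scale 0 is the no-effect control and ±100 the full control effect.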 A digest of the protocol:
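Antagonist-mode beta-lactamase reporter assay: HEK293T VDR-UAS-bla cells were exposed to titrated compound alongside 1-alpha,25-dihydroxyvitamin D3 at 3 nM final for 16 h. Values were normalized to the 50 nM agonist control and DMSO basal, with IC50 and efficacy from Hill equation fits.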

The target is the same in assay [7]. Briefly: qHTS assay for small molecule agonists of vitamin D receptor signaling (AID 588543).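 Further: 0% = DMSO basal and 100% = reference agonist control.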 The essentials: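 Measured: β-lactamase reporter activity (CCF4, 405 nm excitation, 460/530 nm emission) in HEK293T VDR-UAS-bla cells after 16 h compound exposure at 37 °C. Normalization against 50 nM 1α,25-dihydroxyvitamin D3 and DMSO; Hill-fit EC50.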
A short description of assay [8]: qHTS assay for small molecule agonists of retinoid X receptor alpha signaling (AID 588544).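 On activation: 0% = DMSO basal wells and 100% = reference agonist.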 Conditions: HEK293T RXRa-UAS-bla, beta-lactamase reporter, 18 h; 530 nm emission.
Assay [9] deals with Retinoic acid receptor RXR-alpha (Homo sapiens) (UniProt P19793). The assay is described as above.
Sequence of Retinoic acid receptor RXR-alpha (Homo sapiens) (P19793 whole entry, looked up): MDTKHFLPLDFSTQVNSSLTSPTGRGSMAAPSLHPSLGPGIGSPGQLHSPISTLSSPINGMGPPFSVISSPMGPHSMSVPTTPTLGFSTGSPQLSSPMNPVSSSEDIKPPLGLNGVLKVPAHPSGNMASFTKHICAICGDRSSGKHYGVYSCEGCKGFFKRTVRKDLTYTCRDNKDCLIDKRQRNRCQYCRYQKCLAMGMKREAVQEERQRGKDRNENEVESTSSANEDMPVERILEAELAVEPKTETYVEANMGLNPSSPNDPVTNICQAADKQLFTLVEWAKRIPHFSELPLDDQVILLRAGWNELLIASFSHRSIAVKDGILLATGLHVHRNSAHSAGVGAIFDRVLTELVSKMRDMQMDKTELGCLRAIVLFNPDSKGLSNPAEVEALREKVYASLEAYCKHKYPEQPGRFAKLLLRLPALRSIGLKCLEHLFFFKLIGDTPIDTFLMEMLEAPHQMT
Assay [10] concerns the target Thyroid hormone receptor beta (Homo sapiens) (UniProt P10828). Put plainly: qHTS assay for small molecule agonists of thyroid hormone receptor beta signaling (AID 588545).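 Further: 0% = DMSO only and 100% = 10 nM T3.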 The essentials:
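Stimulation of a TR-driven beta-lactamase reporter was quantified in GripTite HEK 293 cells. Compound series ran for 18 hrs; curves were normalized to T3 and DMSO controls and fitted to yield EC50.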

Assay [11] can be described thus: qHTS assay for small molecule antagonists of retinoid X receptor alpha signaling (AID 588546; active means well fitted inhibition curve with a large enough effect in the signal ratio, with a control signal flat, not every such curve was filed as active; the % refers to the signal ratio;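 further: cells stimulated with 9-cis-retinoic acid as agonist; on the % scale 0 is the no-effect control and ±100 the full control effect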). Conditions: HEK293T RXRa-UAS-bla, beta-lactamase ratio, antagonist mode; measured here: W530 green channel, cytotoxicity proxy. A digest of the protocol:
(§2)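 Beta-lactamase reporter inhibition, read as CCF4 fluorescence ratio (ex 405, em 460/530 nm) after 2 h at RT. HEK293T UAS-bla cells, 2500/well, were stimulated with 9-cis-RA at 500 or 100 nM final alongside test compound for 18 h at 37 C.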

Assay [12] concerns the target Retinoic acid receptor RXR-alpha (Homo sapiens) (UniProt P19793). The assay is described as above. As to conditions: HEK293T RXRa-UAS-bla, beta-lactamase ratio, antagonist mode. The essentials: as §2
Assay [13] can be described thus: qHTS assay for small molecule activators of the p53 signaling pathway (AID 651743; active means well fitted activation curve with a large enough effect in the signal ratio, not every such curve was filed as active; the % refers to the signal ratio; further: series mostly up to about 92 µM; % of control where 0% means no effect). As to conditions: HCT-116 p53RE-bla, beta-lactamase FRET ratio, 16 h; activation: stronger effect = higher value. The essentials:
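Read-out is fluorescence intensity from the LiveBLAzer B/G FRET substrate, added for 2 hours at room temperature after HCT-116 p53RE-bla cells had been incubated with compounds for 16 hours at 37 C.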

The nature of assay [14]: qHTS assay for small molecule activators of the nuclear factor-kappa B (NF-kB) signaling pathway (AID 651749; active means well fitted activation curve with a large enough effect in the signal ratio; the % refers to the signal ratio; further: series mostly up to about 77 µM; % of control where 0% means no effect). As to conditions: NF-kB-bla ME-180 cells, beta-lactamase FRET ratio, 16 h; activation: stronger effect = higher value. A digest of the protocol: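 Readout: beta-lactamase reporter driven by an NF-kB response element, detected fluorescently as loss of FRET. Cells were the ME-180 line, treated 16 hr at 37C with pin-transferred compound.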

Assay [15] can be described thus: qHTS assay for small molecule agonists of the antioxidant response element (ARE) signaling pathway measured by Nrf2-dependant transcriptional activity (AID 720636; active means well fitted curve in the direction sought with a large enough effect in the repeat runs; an effect the other way counts as inactive or inconclusive;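 further: HepG2 cells with an ARE-driven luciferase reporter; % of control where 0% means no effect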). The essentials: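 Reporter gene assay, HepG2 ARE-luc: 16 hr compound, 37 C, 5% CO2; read-out luciferase luminescence.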
Assay [16] is described as follows: qHTS assay for small molecule agonists of the antioxidant response element (ARE) signaling pathway measured by Nrf2-dependant transcriptional activity - cell viability counter screen (AID 720653; active means well fitted curve in the direction sought with a large enough effect in the repeat runs; an effect the other way counts as inactive or inconclusive; further: on the % scale 0 is the no-effect control and ±100 the full control effect). As to conditions: ARE-bla HepG2 viability, CellTiter-Glo ATP luminescence, 16 h; max response: stronger effect = lower value. A digest of the protocol:
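Cytotoxicity counter screen: intracellular ATP quantified by CellTiter-Glo luminescence in the same ARE-bla HepG2 plates, after 16 h compound exposure and a 2 h beta-lactamase substrate step.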

Assay [17] in a line: qHTS assay for cell viability of HEK293 cells (AID 743288; active means well fitted curve in the direction sought with a large enough effect; an effect the other way counts as inactive or inconclusive; further: on the % scale 0 is the no-effect control and ±100 the full control effect; nearly all actives have a fitted effect of over 50% in size). Conditions: ATP luminescence (CellTiter-Glo), 18 h; max response: stronger effect = lower value. A digest of the protocol: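 Luminescent ATP quantitation served as the viability read-out. Cells (parental HEK293, 2,000/well) received compounds after at least 5 h at 37 C and were exposed for 18 h before a 30 min room-temperature reagent step.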

The nature of assay [18]: qHTS assay for cell viability of the p53RE-bla HCT-116 cell line (AID 743292; active means well fitted curve in the direction sought with a large enough effect; an effect the other way counts as inactive or inconclusive; further: on the % scale 0 is the no-effect control and ±100 the full control effect; nearly all actives have a fitted effect of over 55% in size). A digest of the protocol: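 Readout: CellTiter-Glo luminescence after 30 min RT. Treatment: compounds in DMSO, 16 h, 37 C. Cells: CellSensor p53RE-bla HCT-116, 4,000/well, preincubated 5 h.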
Assay [19] has as its target Nuclear receptor subfamily 1 group I member 2 (Rattus norvegicus) (UniProt Q9R1A7). Briefly: qHTS assay for small molecule activators of the rat pregnane X receptor (rPXR) signaling pathway (AID 651751; call rule not given here; further: 0% is about no effect). Conditions: rPXR reporter cells, luciferase (One-Glo), 24 h.
The nature of assay [20]: qHTS assay for small molecule activators of the human pregnane X receptor (PXR) signaling pathway (AID 720659; call rule not given here; further: 0% is about no effect).
Assay [21] concerns the target Bile acid receptor (Homo sapiens) (UniProt Q96RI1). Put plainly: qHTS assay for small molecule agonists of farnesoid X receptor signaling (AID 588527).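 Further: series mostly up to about 77 µM; 0% = vehicle basal and 100% = reference agonist.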 Conditions: HEK293T FXR-UAS-bla, beta-lactamase ratio, 16 h; activation: stronger effect = higher value. A digest of the protocol:
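Read-out: beta-lactamase reporter fluorescence with CCF4 substrate in GeneBLAzer FXR-UAS-bla HEK293T cells, after 16 h compound exposure at 37 C. Response scaled between DMSO basal (0%) and chenodeoxycholic acid at 100 uM (100%).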

Assay [22] is described as follows: qHTS assay for environmental chemicals that activate the Aryl hydrocarbon Receptor (AhR) signaling pathway (AID 651777; active means well fitted curve in the direction sought with a large enough effect; an effect the other way counts as inactive or inconclusive; further: potency means the concentration at half of the fitted maximal effect; nearly all actives have a fitted effect of over 15% in size). Conditions: 1A2-DRE human hepatoma cells, luciferase, 24 h; activation: stronger effect = higher value. A digest of the protocol: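 Stable CYP1A2 promoter/DRE-luciferase human hepatoma line treated 24 hr; One-Glo luminescence, 30 min RT.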
In assay [23] the target is Cytochrome P450 3A4 (Homo sapiens) (UniProt P08684). Briefly: qHTS Assay for Activators of Cytochrome P450 3A4 (AID 885; active means well fitted curve in the direction sought with a large enough effect; an effect the other way counts as inactive or inconclusive; further: nearly all actives have a fitted effect of over 65% in size). The essentials: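 Steps: enzyme/substrate mix dispensed; compound added, 10 min RT; NADPH regeneration solution added, 60 min RT; luciferin detection buffer stops reaction; 20 min later luminescence measured.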
Sequence of Cytochrome P450 3A4 (Homo sapiens) (P08684 whole entry, looked up): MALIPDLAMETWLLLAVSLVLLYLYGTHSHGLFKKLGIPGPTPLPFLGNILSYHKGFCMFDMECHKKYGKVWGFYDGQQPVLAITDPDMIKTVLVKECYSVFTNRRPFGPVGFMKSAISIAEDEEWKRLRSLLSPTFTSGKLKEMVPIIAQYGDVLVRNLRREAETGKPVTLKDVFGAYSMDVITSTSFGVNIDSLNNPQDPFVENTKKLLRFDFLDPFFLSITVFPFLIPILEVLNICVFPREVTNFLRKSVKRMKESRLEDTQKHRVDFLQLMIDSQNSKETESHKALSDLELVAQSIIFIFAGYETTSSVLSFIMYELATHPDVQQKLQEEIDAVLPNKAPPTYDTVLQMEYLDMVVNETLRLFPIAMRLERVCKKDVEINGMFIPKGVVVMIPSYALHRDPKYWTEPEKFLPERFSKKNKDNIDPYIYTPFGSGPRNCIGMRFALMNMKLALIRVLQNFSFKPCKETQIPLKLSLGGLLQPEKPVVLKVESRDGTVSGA
For assay [24] the target is unchanged. Put plainly: qHTS Assay for Inhibitors and Substrates of Cytochrome P450 3A4 (AID 884; active means well fitted curve in the direction sought with a large enough effect; an effect the other way counts as inactive or inconclusive; further: potency means the concentration at half of the fitted maximal effect; nearly all actives have a fitted effect of over 50% in size). A digest of the protocol: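 20 nM human CYP3A4 with 25 uM Luciferin-PPXE (at KM) in 200 mM KPO4, preincubated 10 min with compound; NADPH regeneration started a 60 min RT reaction. Luciferin detected by luminescence, normalized to 57 uM ketoconazole as full inhibition.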

The target of assay [25] is Voltage-gated inwardly rectifying potassium channel KCNH2 (Homo sapiens) (UniProt Q12809). Put plainly: qHTS Assay for Small Molecule Inhibitors of the Human hERG Channel Activity (AID 588834; active means well fitted curve in the direction sought with a large enough effect; an effect the other way counts as inactive or inconclusive;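 further: top concentration of the series differs between compounds; on the % scale 0 is the no-effect control and ±100 the full control effect; lower thallium flux fluorescence means stronger hERG block; nearly all actives have a fitted effect of over 50% in size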). The essentials: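 Blockade is seen as reduced FluxOR thallium-flux fluorescence in U2OS cells expressing hERG from a BacMam construct, in Opti-MEM with 2% FCS. Concentration-response data fitted to the Hill equation for AC50.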

Sequence of Bile acid receptor (Homo sapiens) (Q96RI1 whole entry, looked up): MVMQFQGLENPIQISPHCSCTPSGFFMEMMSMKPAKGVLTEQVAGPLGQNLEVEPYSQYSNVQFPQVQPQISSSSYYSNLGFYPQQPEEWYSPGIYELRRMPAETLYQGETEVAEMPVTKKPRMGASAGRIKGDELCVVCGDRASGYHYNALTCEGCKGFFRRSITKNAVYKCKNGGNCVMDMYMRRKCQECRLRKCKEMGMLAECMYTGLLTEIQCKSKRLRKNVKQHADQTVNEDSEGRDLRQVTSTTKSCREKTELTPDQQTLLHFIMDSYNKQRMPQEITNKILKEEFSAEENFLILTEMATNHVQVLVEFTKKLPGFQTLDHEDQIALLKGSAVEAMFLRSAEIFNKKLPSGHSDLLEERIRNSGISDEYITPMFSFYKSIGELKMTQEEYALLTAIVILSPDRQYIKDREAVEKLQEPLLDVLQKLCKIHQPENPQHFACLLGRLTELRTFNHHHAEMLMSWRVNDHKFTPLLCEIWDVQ
Sequence of Vitamin D3 receptor (Homo sapiens) (P11473 whole entry, looked up): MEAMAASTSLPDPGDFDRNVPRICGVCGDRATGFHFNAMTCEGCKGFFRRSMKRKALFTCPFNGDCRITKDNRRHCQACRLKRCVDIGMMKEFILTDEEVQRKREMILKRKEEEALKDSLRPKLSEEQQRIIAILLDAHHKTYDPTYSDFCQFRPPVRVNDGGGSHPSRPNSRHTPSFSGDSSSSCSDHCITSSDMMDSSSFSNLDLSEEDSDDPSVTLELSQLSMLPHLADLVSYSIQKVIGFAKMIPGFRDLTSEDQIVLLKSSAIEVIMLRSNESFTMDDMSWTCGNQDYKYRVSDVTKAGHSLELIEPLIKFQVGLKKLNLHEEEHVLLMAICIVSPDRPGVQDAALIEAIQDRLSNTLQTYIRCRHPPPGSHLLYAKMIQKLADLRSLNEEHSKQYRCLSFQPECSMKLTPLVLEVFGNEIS
Sequence of Glucocorticoid receptor (Homo sapiens) (P04150 whole entry, looked up): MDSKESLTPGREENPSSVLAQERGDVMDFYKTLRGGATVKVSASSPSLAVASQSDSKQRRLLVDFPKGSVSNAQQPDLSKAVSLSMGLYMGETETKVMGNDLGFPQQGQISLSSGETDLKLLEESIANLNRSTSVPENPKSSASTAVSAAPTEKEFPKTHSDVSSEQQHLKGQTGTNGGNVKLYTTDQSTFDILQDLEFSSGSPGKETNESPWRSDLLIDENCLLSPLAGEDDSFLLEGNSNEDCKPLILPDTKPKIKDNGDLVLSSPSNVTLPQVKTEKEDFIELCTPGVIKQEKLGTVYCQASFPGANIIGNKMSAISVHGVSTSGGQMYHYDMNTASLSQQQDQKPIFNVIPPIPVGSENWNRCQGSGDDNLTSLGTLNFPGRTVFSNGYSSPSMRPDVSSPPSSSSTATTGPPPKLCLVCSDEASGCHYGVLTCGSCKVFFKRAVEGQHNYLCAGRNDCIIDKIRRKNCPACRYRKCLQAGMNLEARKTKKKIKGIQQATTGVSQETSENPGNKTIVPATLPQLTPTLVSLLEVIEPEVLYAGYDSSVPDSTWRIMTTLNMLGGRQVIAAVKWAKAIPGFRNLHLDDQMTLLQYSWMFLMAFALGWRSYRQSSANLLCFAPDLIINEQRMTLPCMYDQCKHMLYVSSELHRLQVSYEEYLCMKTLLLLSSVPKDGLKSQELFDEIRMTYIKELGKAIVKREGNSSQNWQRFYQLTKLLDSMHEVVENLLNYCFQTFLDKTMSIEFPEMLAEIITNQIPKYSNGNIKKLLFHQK
Sequence of Thyroid hormone receptor beta (Homo sapiens) (P10828 whole entry, looked up): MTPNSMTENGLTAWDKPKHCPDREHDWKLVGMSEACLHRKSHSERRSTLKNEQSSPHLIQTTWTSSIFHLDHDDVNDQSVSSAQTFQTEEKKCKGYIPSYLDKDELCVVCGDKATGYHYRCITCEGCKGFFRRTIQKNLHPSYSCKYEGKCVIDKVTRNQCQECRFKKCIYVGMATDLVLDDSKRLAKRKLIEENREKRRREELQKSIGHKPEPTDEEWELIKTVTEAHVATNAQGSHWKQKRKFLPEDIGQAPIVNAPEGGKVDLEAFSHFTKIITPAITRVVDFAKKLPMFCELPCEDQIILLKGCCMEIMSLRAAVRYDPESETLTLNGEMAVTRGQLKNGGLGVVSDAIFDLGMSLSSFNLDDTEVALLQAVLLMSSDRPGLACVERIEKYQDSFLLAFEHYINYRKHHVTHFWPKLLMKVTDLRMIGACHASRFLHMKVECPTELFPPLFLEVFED
Sequence of Nuclear receptor subfamily 1 group I member 2 (Rattus norvegicus) (Q9R1A7 whole entry, looked up): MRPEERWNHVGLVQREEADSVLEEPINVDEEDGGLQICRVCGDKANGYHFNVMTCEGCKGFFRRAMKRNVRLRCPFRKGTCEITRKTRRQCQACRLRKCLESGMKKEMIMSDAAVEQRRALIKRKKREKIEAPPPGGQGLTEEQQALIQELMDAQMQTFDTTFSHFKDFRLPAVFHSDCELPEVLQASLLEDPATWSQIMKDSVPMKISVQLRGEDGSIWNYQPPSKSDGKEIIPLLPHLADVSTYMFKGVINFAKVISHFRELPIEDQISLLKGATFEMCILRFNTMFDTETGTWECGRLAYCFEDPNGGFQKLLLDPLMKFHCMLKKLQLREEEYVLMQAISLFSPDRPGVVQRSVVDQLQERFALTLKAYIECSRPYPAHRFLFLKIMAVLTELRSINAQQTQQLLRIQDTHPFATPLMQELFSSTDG

With `c1ccc2c(c1)oc1ccccc12`, the values for the activation in assay [1], in assay [13] and in assay [14] were 0.193% (inactive), -2.47% (inactive) and -1.03% (inactive), respectively. For the same molecule, the Potency result in assay [2], in assay [5], in [6], in assay [9], in [10] and in assay [15] was “inactive” throughout. Further, in [18], the Potency entry was “inactive”. For the same molecule, the molecule was classed as inactive in assay [3], in assay [7] and in [20]. For the same molecule, the max response in assay [4] was 3.99%; in [8] it was -6.25%; in assay [11] it was -9.11%; in assay [12], 10.8% (inactive); in [16], -12.3% (inactive); in [17] it was -8.74% (inactive). For the same molecule, the max response in [19] is -0.589% (inactive).
`Oc1ccc2ccccc2c1N=Nc1ccccc1`: the activation in [21] is 3.78% (inactive). Further, in assay [22], the Potency was 14.1 µM (active).
For `CCCCC(CC)COP(=O)(OCC(CC)CCCC)OCC(CC)CCCC` (centres undefined), in assay [23], the Potency result was “inactive”. Besides, the activation in assay [21] is -0.972% (inactive). Moreover, the molecule was called inactive in assay [3].
For `Cc1ccc2ccc3cccc4ccc1c2c34`, in [24], the Potency is 25.1 µM (active). For the same molecule, the activation in [21] was -4.07% (inactive). In assay [3], the outcome was inactive. In addition, the Potency entry in assay [25] is “inactive”.
